In PubChem BioAssay one finds composite z-score and z-score data, which are given here for 5 compounds.

Structures are written as SMILES. Activity calls are given as the source filed them. Unless noted, the rule behind the calls is not given here.

The test system of assay [1] is Wnt5a (protein binding on small-molecule microarray). The experiment in a line: small molecules binding Wnt5a protein – biophysical, small-molecule microarray, 635/667 nm fluorescence, primary screen (AID 1142).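 Note: fluorescence read at 667 nm with signal to noise per printed feature.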 Conditions: 635 nm fluorescence, higher = more signal.
Assay [2] in a line: ATP-based viability of Huh7 replicon cells – cell-based, CellTiter-Glo luminescence, basal, 48 h, cytotoxicity control for HCV replication inhibitor project, primary screen (AID 1143).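 Note: Huh7 hepatoma cells carrying a hepatitis C replication reporter with no stimulus; test concentration not given here.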 Conditions: higher = more signal, called active from +8 up or from −8 down.
Assay [3] can be described thus: Pseudomonas biofilm growth suppression – PAO1 strain, BacTiter-Glo luminescence, LB-PBS, primary screen (AID 1144). Conditions: P. aeruginosa PAO1 biofilm, 12 h, higher = more signal.
Assay [4] is described as follows: basal CRE-LacZ reporter activity in PC12 – cell-based, unstimulated, primary screen (AID 1145). As to conditions: no forskolin, luminescence, 4.5 h, higher = more signal, called active from +8 up or from −8 down.
Assay [5] is described as follows: forskolin-driven CRE-LacZ activity in PC12 – cell-based, CRE-LacZ reporter, forskolin-stimulated, primary screen (AID 1146).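 Note: PC12 cells with 6xCRE LacZ reporter stimulated by forskolin 10 µM; beta-galactosidase reporter signal reflecting CREB driven transcription.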 As to conditions: luminescence, 4.5 h, higher = more signal, called active from +8 up or from −8 down.
Assay [6] deals with Streptavidin (Streptomyces avidinii) (UniProt P22629). The experiment in a line: compounds binding control protein streptavidin – biophysical, small-molecule microarray, 635/667 nm fluorescence, artefact control for SMM compound annotation, primary screen (AID 1147).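 Note: signal reflects streptavidin binding to arrayed compounds as a control protein.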 Conditions: higher = more signal.
Assay [7] can be described thus: probe aInhba binding on compound microarray – biochemical, small-molecule microarray, 635/667 nm fluorescence, primary screen (AID 1148).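 Note: score merges 667nm spot fluorescence with signal-to-noise for antibody binding to printed compounds.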 As to conditions: higher = more signal.
In assay [8] the target is Torsin-1A (Homo sapiens) (UniProt O14656). As to the kind of experiment: TOR1A wild-type binding on microarray – cell lysate, small-molecule microarray, lysate, 635/667 nm, primary screen (AID 1149). Conditions: COS7 hTOR1A-WT lysate, 635 nm fluorescence, higher = more signal.
Assay [9] shares this target. The experiment in a line: torsin A mutant lysate binding on microarrays – cell lysate, small-molecule microarray, COS7 lysate, 635/667 nm fluorescence, primary screen (AID 1150).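 Note: score pools 667 nm emission and signal to noise measuring lysate protein binding.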 As to conditions: COS7 hTOR1A mutant lysate, 635 nm fluorescence, higher = more signal.
Assay [10] concerns Sonic hedgehog protein (Shh). As to the kind of experiment: Sonic hedgehog microarray binding compounds – biochemical, small-molecule microarray, 635/667 nm fluorescence, primary screen (AID 1151).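 Note: Shh protein binding to compounds spotted on small-molecule microarray slides; score combines spot fluorescence intensity with signal-to-noise across triplicate slides.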 As to conditions: 635 nm fluorescence, higher = more signal.
The nature of assay [11]: optical density shifts of acrAB sulA E. coli – strain DRC41, OD650, 48 h, E. coli filamentation inducer project, primary screen (AID 1152).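 Note: E. coli MC1000 strain DRC41 lacking acrAB efflux pump and sulA.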 Conditions: higher = more signal, called active from +8 up or from −8 down.
Assay [12] in a line: probe aLefty1 binding on compound microarray – biochemical, small-molecule microarray, 635/667 nm fluorescence, primary screen (AID 1153).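 Note: score merges spot fluorescence with signal-to-noise ratio from the scanned slide images.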 As to conditions: higher = more signal.
Assay [13] in a line: plasmodial surface anion channel blockers, osmotic lysis – cell-based, P. falciparum Indochina, OD700, 1 h, primary screen (AID 1154). As to conditions: P. falciparum Indochina infected RBC osmotic lysis, higher = more signal, called active from +8 up or from −8 down.
A short description of assay [14]: plasmodial surface anion channel blockers, osmotic lysis – cell-based, P. falciparum Indochina, OD700, 2 h, primary screen (AID 1155).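 Note: lysis reports solute entry through the parasite surface anion channel PSAC.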 As to conditions: P. falciparum Indochina infected erythrocytes, higher = more signal, called active from +8 up or from −8 down.
Assay [15] is described as follows: changes in parasitized red cell lysis, either direction – P. falciparum Indochina, OD700, 3 h, PSAC antagonist project, primary screen (AID 1156). As to conditions: P. falciparum-infected erythrocytes, osmotic lysis, higher = more signal, called active from +8 up or from −8 down.
The nature of assay [16]: plasmodial surface anion channel blockers, osmotic lysis – cell-based, P. falciparum Indochina, OD700, 18 h, primary screen (AID 1157). Conditions: P. falciparum Indochina infected erythrocytes, osmotic lysis OD700, 18 h; higher = more signal, called active from +8 up or from −8 down.
Assay [17] in a line: S6 kinase pathway phospho-S6 level changes – cell-based, A549, cytoblot, luminescence, serum-stimulated, primary screen (AID 1158).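 Note: serum-stimulated A549 lung adenocarcinoma cells; signal is phosphorylated S6 detected by cytoblot immunostaining with HRP secondary.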 As to conditions: 5 h, higher = more signal.
Assay [18] has as its target NADPH oxidase 2 (Homo sapiens) (UniProt P04839). As to the kind of experiment: compounds shifting NOX2 Amplex Red fluorescence – cell-based, HEK293-NOX2, PMA-stimulated, NOX inhibitor project, primary screen (AID 1159). Note: test concentration not given here. Conditions: 45 min, higher = more signal, called active from +8 up or from −8 down.
Assay [19] concerns the target NADPH oxidase 4 (Homo sapiens) (UniProt Q9NPH5). As to the kind of experiment: compounds shifting NOX4 Amplex Red fluorescence – cell-based, HEK293-NOX4, tetracycline-induced, NOX inhibitor project, primary screen (AID 1160). Conditions: HEK293-NOX4, Amplex Red H2O2 fluorescence, 45 min; higher = more signal, called active from +8 up or from −8 down.
The target in assay [20] is NADPH oxidase 5 (Homo sapiens) (UniProt Q96PH1). As to the kind of experiment: compounds shifting NOX5 Amplex Red fluorescence – cell-based, HEK293-NOX5, NOX inhibitor project, primary screen (AID 1161). Conditions: HEK293-NOX5, ionomycin, 45 min, higher = more signal.
Chain of NADPH oxidase 5 (Homo sapiens) (Q96PH1 whole entry, looked up): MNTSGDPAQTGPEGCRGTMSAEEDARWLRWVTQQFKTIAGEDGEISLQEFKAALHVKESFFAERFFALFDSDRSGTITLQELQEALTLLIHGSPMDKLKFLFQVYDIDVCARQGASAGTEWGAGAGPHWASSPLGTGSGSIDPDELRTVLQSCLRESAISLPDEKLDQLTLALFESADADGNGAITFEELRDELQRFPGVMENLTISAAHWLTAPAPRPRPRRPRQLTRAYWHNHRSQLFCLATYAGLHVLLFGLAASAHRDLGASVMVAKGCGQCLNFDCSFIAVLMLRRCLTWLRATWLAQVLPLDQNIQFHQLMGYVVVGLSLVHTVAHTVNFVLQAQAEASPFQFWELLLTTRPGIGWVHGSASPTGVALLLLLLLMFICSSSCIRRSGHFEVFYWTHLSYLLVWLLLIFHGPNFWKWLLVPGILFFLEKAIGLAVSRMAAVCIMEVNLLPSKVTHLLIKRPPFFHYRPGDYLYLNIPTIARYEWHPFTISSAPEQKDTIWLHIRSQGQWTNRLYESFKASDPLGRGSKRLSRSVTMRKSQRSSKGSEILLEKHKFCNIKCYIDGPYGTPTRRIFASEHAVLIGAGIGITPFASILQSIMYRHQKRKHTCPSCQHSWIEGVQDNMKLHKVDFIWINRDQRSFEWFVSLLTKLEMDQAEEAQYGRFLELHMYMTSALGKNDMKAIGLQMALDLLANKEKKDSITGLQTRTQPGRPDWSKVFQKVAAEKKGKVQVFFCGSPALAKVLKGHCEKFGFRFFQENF

Chain of NADPH oxidase 2 (Homo sapiens) (P04839 whole entry, looked up): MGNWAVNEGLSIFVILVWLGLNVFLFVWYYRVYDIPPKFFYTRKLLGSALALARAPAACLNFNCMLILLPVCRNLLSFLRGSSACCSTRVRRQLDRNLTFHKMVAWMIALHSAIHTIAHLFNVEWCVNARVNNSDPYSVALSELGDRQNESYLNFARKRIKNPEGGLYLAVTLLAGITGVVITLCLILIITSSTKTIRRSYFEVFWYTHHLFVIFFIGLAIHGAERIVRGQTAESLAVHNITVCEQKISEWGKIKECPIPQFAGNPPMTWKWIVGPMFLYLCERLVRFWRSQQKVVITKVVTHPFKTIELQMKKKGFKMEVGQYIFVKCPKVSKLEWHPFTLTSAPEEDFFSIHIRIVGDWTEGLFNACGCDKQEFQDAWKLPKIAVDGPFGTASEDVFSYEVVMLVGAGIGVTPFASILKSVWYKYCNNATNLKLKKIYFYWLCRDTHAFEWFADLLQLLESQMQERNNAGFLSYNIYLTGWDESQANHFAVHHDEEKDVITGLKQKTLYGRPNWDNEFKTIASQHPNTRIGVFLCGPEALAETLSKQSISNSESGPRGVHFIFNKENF
Chain of Torsin-1A (Homo sapiens) (O14656 whole entry, looked up): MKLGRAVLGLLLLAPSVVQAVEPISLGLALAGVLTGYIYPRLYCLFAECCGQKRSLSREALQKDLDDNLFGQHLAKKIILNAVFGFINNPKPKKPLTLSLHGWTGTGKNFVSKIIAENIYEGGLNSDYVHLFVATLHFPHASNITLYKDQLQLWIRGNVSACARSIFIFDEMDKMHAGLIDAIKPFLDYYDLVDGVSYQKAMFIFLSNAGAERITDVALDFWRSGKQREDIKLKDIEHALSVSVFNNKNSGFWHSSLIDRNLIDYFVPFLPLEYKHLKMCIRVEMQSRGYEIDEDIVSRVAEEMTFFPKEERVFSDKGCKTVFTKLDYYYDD
Chain of Streptavidin (Streptomyces avidinii) (P22629 whole entry, looked up): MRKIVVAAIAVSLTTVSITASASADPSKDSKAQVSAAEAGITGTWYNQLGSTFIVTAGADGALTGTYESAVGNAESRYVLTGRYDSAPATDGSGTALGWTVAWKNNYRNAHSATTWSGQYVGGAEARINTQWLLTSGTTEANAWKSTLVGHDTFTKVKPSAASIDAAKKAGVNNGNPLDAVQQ
Chain of NADPH oxidase 4 (Homo sapiens) (Q9NPH5 whole entry, looked up): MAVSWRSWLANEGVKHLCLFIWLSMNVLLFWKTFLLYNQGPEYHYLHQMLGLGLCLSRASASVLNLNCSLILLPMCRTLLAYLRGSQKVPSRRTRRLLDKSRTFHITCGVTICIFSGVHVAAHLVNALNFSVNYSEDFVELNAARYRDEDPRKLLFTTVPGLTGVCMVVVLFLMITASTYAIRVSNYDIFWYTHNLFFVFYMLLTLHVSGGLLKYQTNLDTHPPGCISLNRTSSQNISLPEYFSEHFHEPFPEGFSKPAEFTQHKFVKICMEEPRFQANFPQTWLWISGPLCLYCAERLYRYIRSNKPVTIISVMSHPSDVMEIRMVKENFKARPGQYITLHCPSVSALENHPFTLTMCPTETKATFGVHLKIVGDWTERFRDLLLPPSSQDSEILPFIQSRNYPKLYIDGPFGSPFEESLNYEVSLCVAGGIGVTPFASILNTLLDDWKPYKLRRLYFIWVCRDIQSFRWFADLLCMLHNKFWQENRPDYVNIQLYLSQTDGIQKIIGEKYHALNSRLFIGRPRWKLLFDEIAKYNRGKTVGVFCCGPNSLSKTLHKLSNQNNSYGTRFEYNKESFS

On to `C#CCCCON=C1C[C@@H](O)[C@@H](O)[C@@H]2[C@@H]3C(=O)N(C[C@@H]4CCCO4)C(=O)[C@@H]3CC[C@@H]12`, for which the composite z-score in assay [1] is 0.195; in assay [6], 0.269; in assay [7] it was -0.142; in assay [8], 0.308; in [9], 0.28; in assay [10] it was 0.305. This compound registered a composite z-score in assay [12] of 0.145. Also, the z-score in assay [2] was 0.0109 (inactive); in assay [3], -0.164 (inactive); in [4], 0.0687 (inactive); in assay [5] it was 0.305 (inactive); in [11] it was 0.225 (inactive); in assay [13], -0.262 (inactive). The z-score in [14] is 0.284 (inactive); in [15] it was -1.08 (inactive); in assay [16], 0.354 (inactive); in assay [17], -0.53; in [18], -3.03 (inactive); in assay [19] it was 0.424 (inactive). In assay [20], the z-score is -0.0863.
Consider `O=C1[C@H]2[C@H]3[C@H](O)[C@H](O)CC(=NO[C@@H]4O[C@H](CO)[C@@H](O)[C@H](O)[C@H]4O)[C@@H]3CC[C@H]2C(=O)N1C[C@@H]1CCCO1`, for which the composite z-score is 0.185 in assay [1]; 0.0066 in assay [6]; -0.128 in assay [7]; 0.339 in assay [8]; -0.0388 in assay [9]; 0.89 in assay [10]. In addition, the composite z-score in assay [12] was -0.0462. Moreover, the z-score is -2.92 (inactive) in assay [2]; -0.131 (inactive) in [3]; 0.885 (inactive) in assay [4]; 0.0432 (inactive) in [5]; -1.2 (inactive) in [11]; 0.377 (inactive) in assay [13]. For the same compound, the z-score in [14] is -0.963 (inactive); in assay [15] it was 0.389 (inactive); in assay [16] it was -2.39 (inactive); in assay [17] it was 0.054; in [18], -2.04 (inactive); in assay [19] it was -0.772 (inactive). In assay [20], the z-score was -0.711.
As to `O=C1[C@H]2CCn3c(=O)n(-c4ccccc4)c(=O)n3[C@H]2[C@H](O)[C@@H]2O[C@H]12`, the composite z-score is 0.0253 in assay [1]; 0.556 in [6]; -0.272 in assay [7]; 0.0097 in [8]; 0.109 in [9]; 0.24 in [10]. For the same compound, in assay [12], the composite z-score is -0.391. Besides, the z-score is 0.332 (inactive) in assay [2]; 0.102 (inactive) in [3]; -0.0164 (inactive) in assay [4]; 0.0871 (inactive) in assay [5]; -0.323 (inactive) in [11]; -0.132 (inactive) in assay [13]. For the same compound, the z-score was 0.105 (inactive) in [14]; 0.337 (inactive) in [15]; 0.304 (inactive) in assay [16]; -0.236 in assay [17]; -1.3 (inactive) in assay [18]; -0.584 (inactive) in assay [19]. Further, the z-score in assay [20] worked out at 0.423.
As for `CCOC(=O)[C@H](CC(C)C)NC(=O)CCC1CC(OC(=O)NCCc2ccc(F)cc2)CC2(CCCC(COC(=O)NCc3cccc4ccccc34)O2)O1` (stereo not given in full), the composite z-score in [1] is -0.165; in assay [6], 1.57; in assay [7], -0.131; in assay [8], -0.169; in [9], 0.184; in assay [10], 0.601. The compound further registered a composite z-score in [12] of -0.147. In addition, the z-score in [2] is -0.731 (inactive); in [3], -0.596 (inactive); in assay [4], -0.889 (inactive); in assay [5] it was 1.01 (inactive); in assay [11] it was -0.14 (inactive); in assay [13], 15.2 (active). The z-score was 3.27 (inactive) in [14]; -1.34 (inactive) in [15]; 0.344 (inactive) in [16]; 0.927 in assay [17]; 0.135 (inactive) in assay [18]; 0.378 (inactive) in [19]. Moreover, the z-score in [20] was -0.0307.
Take `C[C@H]1C=CCC(=O)OC[C@H](C)C(=O)N2CCC[C@H]2C(=O)OC1`: the composite z-score in [1] was 0.193; in assay [6], -0.176; in assay [7], -0.182; in [8], 3.32; in [9] it was 3.03; in [10], 2.35. Moreover, the composite z-score in [12] is -0.199. The z-score in assay [2] is -0.401 (inactive); in [3], -0.324 (inactive); in assay [4], -0.324 (inactive); in [5] it was 0.0267 (inactive); in assay [11] it was 0.392 (inactive); in [13] it was 0.158 (inactive). The z-score in [14] is -0.157 (inactive); in [15], 0.484 (inactive); in assay [16], 0.0217 (inactive); in assay [17], -0.732; in [18], 0.166 (inactive); in assay [19], 0.515 (inactive). Further, the z-score in assay [20] was -0.957.
